Test system: Vero E6 infected with SARS-CoV-2
Test: inhibition of SARS-CoV-2 cytopathic effect; higher = more antiviral protection, active = above 15
Conditions: 48 h

Measured: inhibition of SARS-CoV-2 cytopathic effect

Nn1cnc2cc3ccccc3cc2c1=O [centazolone]
inactive: 1 nM -0.59% | 8.33 nM 0.85% | 100 nM 0.4% | 833.33 nM -1.41% | 10000 nM 0.93%

CC(=O)N[C@H]1[C@H]([C@H](O)[C@H](O)CO)OC(C(=O)O)=C[C@@H]1NC(=N)N [zanamivir]
inactive: 1 nM 0.39% | 8.33 nM 0.16% | 100 nM -0.26% | 833.33 nM 2.6% | 10000 nM 2.28%

CC(C)c1cc(CNc2nc(Nc3cc(C4CC4)[nH]n3)cc(N3CCN(C)CC3)n2)on1
inactive: 1 nM 0.13% | 8.33 nM 1.15% | 100 nM 0.48% | 833.33 nM -4.78% | 10000 nM -15%

CC[C@H](C)[C@@H]1NC(=O)[C@H](Cc2ccc(OC)cc2)NC(=O)CCCSC[C@@H](C(=O)N2CCC[C@H]2C(=O)N[C@@H](CC(C)C)C(=O)NCC(N)=O)NC(=O)[C@H](CC(N)=O)NC(=O)[C@H](CCC(N)=O)NC1=O [carbetocin]
inactive: 1 nM -1.89% | 8.33 nM 0.45% | 100 nM -1.53% | 833.33 nM 1.22% | 10000 nM -1.25%

COc1ccccc1S(=O)(=O)Nc1ccc2c(c1)CN(C)C(=O)N2
inactive: 1 nM 2.59% | 8.33 nM 3.07% | 100 nM 0.97% | 833.33 nM 1.47% | 10000 nM -5.29%

Cc1cc(Nc2ncnc3ccc(-c4ccc(CNCCS(C)(=O)=O)o4)cc23)ccc1Oc1ccn2ncnc2c1 [HER2-Inhibitor-1]
inactive: 1 nM 2.32% | 8.33 nM 3.23% | 100 nM -0.2% | 833.33 nM -2.65% | 10000 nM 3.1%

C[C@H](CCC(=O)O)[C@H]1CC[C@H]2[C@@H]3C(=O)C[C@@H]4CC(=O)CC[C@]4(C)[C@H]3CC(=O)[C@]12C [dehydrocholate-acid]
inactive: 1 nM -5.5% | 8.33 nM -4.18% | 100 nM -2.25% | 833.33 nM -2.84% | 10000 nM -7.01%

C[C@@H]1CC(=O)NN=C1c1ccc(NN=C(C#N)C#N)cc1 [levosimendan]
inactive: 1 nM -0.58% | 8.33 nM 0.74% | 100 nM 0.3% | 833.33 nM 1.84% | 10000 nM 1.18%

Oc1ccc2c3c1O[C@H]1[C@@H](O)CC[C@@]4(O)[C@@H](C2)N(CC2CCC2)CC[C@]314 [nalbuphine]
inactive: 1 nM 2.57% | 8.33 nM 0.43% | 100 nM 0.27% | 833.33 nM 0.68% | 10000 nM 0.06%

COc1ccc(-c2oc3cc(OC)ccc3c2C(=O)c2ccc(C#N)cc2)cc1
inactive: 1 nM -2.41% | 8.33 nM -2.08% | 100 nM -3.03% | 833.33 nM -3.9% | 10000 nM 1.7%

COc1ccc2cc(CCC(C)=O)ccc2c1 [nabumetone]
inactive: 1 nM 0.72% | 8.33 nM 0.69% | 100 nM -4.19% | 833.33 nM -1.8% | 10000 nM -0.03%

O[C@@H](COc1cccc2ncccc12)CN1CCN([C@@H]2c3ccccc3[C@@H]3[C@H](c4ccccc42)C3(F)F)CC1 [zosuquidar]
inactive: 1 nM -0.36% | 8.33 nM 1.65% | 100 nM 0.11% | 833.33 nM 0.85% | 10000 nM -3.28%

Nc1ncnc2c1c(-c1ccc(Cl)cc1)nn2-c1cccc(-c2cnnn2Cc2cccc(-c3ccccc3)c2)c1
inactive: 1 nM -2.81% | 8.33 nM -0.01% | 100 nM -1.05% | 833.33 nM -2.27% | 10000 nM -0.83%

COc1ccccc1N1CCN(CC(O)COc2cc(OC)c(OC)c(OC)c2)CC1 (stereo not given) [enciprazine]
inactive: 1 nM 0.76% | 8.33 nM 1.14% | 100 nM 0.33% | 833.33 nM -0.53% | 10000 nM -2.4%

O=C(O)c1cc(/N=N/c2ccc(O)c(C(=O)O)c2)ccc1O [olsalazine]
inactive: 1 nM 1.15% | 8.33 nM 2.03% | 100 nM 0.75% | 833.33 nM 2.78% | 10000 nM 1.21%

NS(=O)(=O)c1cc2c(cc1Cl)N=CNS2(=O)=O [chlorothiazide]
inactive: 1 nM 0.29% | 8.33 nM 0% | 100 nM -0.95% | 833.33 nM -0.05% | 10000 nM -0.76%

CC(=O)OCC(=O)[C@@]1(O)CC[C@H]2[C@@H]3CCC4=CC(=O)C=C[C@]4(C)[C@@]3(Cl)[C@@H](Cl)C[C@@]21C [dichlorisone-acetate]
inactive: 1 nM -1.93% | 8.33 nM -2.25% | 100 nM -3.39% | 833.33 nM -2.97% | 10000 nM -2.91%

Cn1c2c(c3ccccc31)CCNCC2
inactive: 1 nM 3.79% | 8.33 nM 2.27% | 100 nM -0.51% | 833.33 nM 0.96% | 10000 nM -0.01%

Nc1[nH]cnc2ncnc1-2 [adenine]
inactive: 1 nM 1.26% | 8.33 nM 0.3% | 100 nM 3.06% | 833.33 nM 6.45% | 10000 nM 3.2%

CC(C)N1Cc2cc(S(C)(=O)=O)ccc2N(CCN2CC=C(c3c[nH]c4cc(F)ccc34)CC2)S1(=O)=O
inactive: 1 nM -0.02% | 8.33 nM 5.05% | 100 nM 2.58% | 833.33 nM 1.15% | 10000 nM 4%

CCOC(=O)/C=C(C)/C=C/C=C(C)/C=C/c1c(C)cc(OC)c(C)c1C [etretinate]
inactive: 1 nM -2.16% | 8.33 nM 0.11% | 100 nM 0.84% | 833.33 nM 2.68% | 10000 nM 3.85%

O=C(O)/C=C/c1ccc(O)c(O)c1 [caffeic-acid]
inactive: 1 nM 2.05% | 8.33 nM -0.05% | 100 nM 0.87% | 833.33 nM -0.22% | 10000 nM -4.36%

CC1(C)C(=O)NC2=C1C(=O)C(=O)c1ccccc12
inactive: 1 nM 0.25% | 8.33 nM -0.49% | 100 nM -0.78% | 833.33 nM 1.58% | 10000 nM -10.5%

O=C(O)CCNc1cc(N2CCc3ccccc3CC2)nc(-c2ccccn2)n1
inactive: 1 nM -2.6% | 8.33 nM 1.21% | 100 nM 0.26% | 833.33 nM -1.21% | 10000 nM 0.82%

O[C@H]1[C@H](O)[C@@H](O)CN2CC[C@H](O)[C@H]12 [castanospermine]
inactive: 1 nM 0.15% | 8.33 nM 1.99% | 100 nM 1.25% | 833.33 nM 1.7% | 10000 nM 2.28%

C[N+]1(C)CCc2cc3c(cc2[C@H]1[C@@H]1OC(=O)c2c1ccc1c2OCO1)OCO3 [bicuculline-methochloride-(-)]
inactive: 1 nM -4.58% | 8.33 nM 0.48% | 100 nM 0.65% | 833.33 nM 3.59% | 10000 nM -2.23%

Cc1nc(Nc2n[nH]c3c2CN(C(=O)N[C@H](CN(C)C)c2ccccc2)C3(C)C)c2sccc2n1
inactive: 1 nM 3.94% | 8.33 nM -1.34% | 100 nM -3.76% | 833.33 nM -4.38% | 10000 nM -7.39%

N=C(N)NC(=O)c1cnccn1 [pyrazinoylguanidine]
inactive: 1 nM 0.04% | 8.33 nM -6.78% | 100 nM -2.28% | 833.33 nM -5.59% | 10000 nM -0.5%

C[C@H](Nc1ncnc2[nH]cnc12)c1nc2ccc(F)cc2c(=O)n1-c1ccccc1 [acalisib]
inactive: 1 nM 0.46% | 8.33 nM -0.64% | 100 nM 0.1% | 833.33 nM -0.64% | 10000 nM -5.35%

CCOC(=O)c1ccc(C#Cc2ccc3c(c2)C(C)(C)CCS3)nc1 [tazarotene]
inactive: 1 nM 0.41% | 8.33 nM 0.89% | 100 nM 1.7% | 833.33 nM 3.69% | 10000 nM 0.98%

CC1(C)S[C@@H]2[C@H](NC(=O)COc3ccccc3)C(=O)N2[C@H]1C(=O)O [penicillin-v-potassium]
inactive: 1 nM -0.76% | 8.33 nM 1.87% | 100 nM -1.93% | 833.33 nM 1.76% | 10000 nM 0.08%

CN1C(=O)c2c(nn(Cc3ccc(-c4cccc(F)n4)cc3)c2Nc2ccccc2)N2C1=N[C@@H]1CCC[C@@H]12
inactive: 1 nM 0.59% | 8.33 nM 1.65% | 100 nM 2.18% | 833.33 nM 3.15% | 10000 nM 0.62%

O=C(O)c1cccnc1C(=O)O [quinolinic-acid]
inactive: 1 nM 1.12% | 8.33 nM -1.19% | 100 nM 0.73% | 833.33 nM -1.65% | 10000 nM -4.35%

Cc1cc(C(=O)O)sc1C(N)C(=O)O (stereo not given)
inactive: 1 nM 0.31% | 8.33 nM -0.48% | 100 nM -1.39% | 833.33 nM 1.06% | 10000 nM -0.02%

COc1cc(-n2c(=S)[nH]c3ccccc3c2=O)c(Cl)cc1Cl [mdivi-1]
inactive: 1 nM 0.74% | 8.33 nM 0.3% | 100 nM -0.2% | 833.33 nM -0.45% | 10000 nM -1.37%

CC(=O)[C@H]1CC[C@H]2[C@@H]3CC=C4C[C@@H](OC(=O)CCC(=O)O)CC[C@]4(C)[C@H]3CC[C@]12C [pregnenolone-succinate]
inactive: 1 nM 5.34% | 8.33 nM 3.1% | 100 nM 3.45% | 833.33 nM 5.79% | 10000 nM 5.05%

CCCC[C@H]1C(=O)N(c2ccccc2)N(c2ccc(O)cc2)C1=O [oxyphenbutazone]
inactive: 1 nM 0.53% | 8.33 nM 1.14% | 100 nM 1.48% | 833.33 nM 3.6% | 10000 nM 10.9%

C[N+](C)(CCOc1ccccc1)Cc1ccccc1 [bephenium-hydroxynaphthoate]
inactive: 1 nM 2.11% | 8.33 nM 0.87% | 100 nM 0.58% | 833.33 nM 0.22% | 10000 nM -0.72%
